Assay results: PubChem BioAssay AID1048 (The Scripps Research Institute Molecular Screening Center, 2008)
Hit rate of the full screen: of about 99,000 compounds, about 390 (0.39%) were called active. This excerpt belongs to a sample that is enriched for actives. Values without a mark were called inactive. Cut-off read from the data, not from the text of the source: active = TR-FRET ratio above about 2000; inactive = the rest.

Assay: signal artefacts in PPARgamma/SRC-3 readout – biochemical, TR-FRET ratio, artefact control for PPARgamma SRC-3 recruitment agonists (AID 1048)
Details: TR-FRET artefact counter-screen, PPARgamma/SRC-3 format; at 8 µM; hits give high values

Compound | TR-FRET ratio
Cc1cccc2nc(CSc3nc4[nH]ncc4c(=O)n3-c3cccc(Cl)c3)cc(=O)n12 | 1540
COc1cccc(CC2(CO)CCCN(Cc3nc(-c4cccs4)oc3C)C2)c1 (stereo unspecified) | 1600
O=C(N1CCCCC1)N1CCN(C(=O)N2CCCCC2)CC1 | 1530
CCC(=O)Nc1sc(C(=O)Nc2ccccc2)c(C)c1C(=O)OC | 1430
COCCCNc1nc2c(-c3cccc(C(F)(F)F)c3)nnn2c2ccccc12 | 2690 (active)
CC1=CC=CN2C1=NC(=O)CC2(C)C(=O)N(CC(=O)NC1CCCC1)c1ccccc1C (stereo unspecified) | 1450
CCOc1ccc(NC(=O)CSc2ncnc3c2sc2ccccc23)cc1 | 3140 (active)
COc1cc(CN(C)Cc2nc3cc(C(F)(F)F)ccc3c(=O)[nH]2)ccc1OC(F)F | 1340
COCCn1c(=O)[nH]c(=O)c2cc(C(=O)c3cc(OC)ccc3O)cnc21 | 1460
O=C(NCc1ccc(F)cc1)C(c1ccccc1)N(C(=O)c1csnn1)C1CC1 (stereo unspecified) | 1460
CC1Cc2ccccc2N1C(=O)CSc1nnc(-c2ccc(S(=O)(=O)N3CCCC3)cc2)n1C (stereo unspecified) | 1610
Cc1ccc(C(=O)N/C(=C/c2cccs2)C(=O)NCC2CCCO2)cc1 (stereo unspecified) | 1510
C/C(=N\Nc1ncc(Cl)cc1Cl)c1cccs1 | 1400
O=C(NCc1cccs1)c1cc(-c2ccccn2)nc2ccc(Br)cc12 | 2270 (active)
CCOC(=O)C1CCCN(C(=O)/C=C/c2ccc(OC)cc2)C1 (stereo unspecified) | 1570
Cc1ccc(S(=O)(=O)N(C)c2ccc(OCC(=O)NC3=NCCS3)cc2)cc1 | 1460
CCCCOc1ccc(N(CC(=O)NC(C)C)C(=O)CCC(=O)Nc2ccccn2)cc1 | 1760
Cc1ccc(-c2nc(-c3cccnc3)sc2CC(=O)Nc2ccc(C)c(Cl)c2)cc1 | 3550 (active)
COc1ccc(C(=O)Nc2ccc(NC(=O)C(C)C)nc2)cc1 | 1500
CCOC(=O)c1sc(NC(=O)COc2ncnc3ccccc23)c(C(=O)OCC)c1C | 1650
Cc1ccc(Cl)cc1N1CCN(C(=O)c2cccc3c(=O)c(C)c(-c4ccccc4)oc23)CC1 | 1350
CC(C)c1nc(CNC(=O)CC2C(=O)NCCN2Cc2ccoc2)cs1 (stereo unspecified) | 1610
COc1ccc2cc(CCl)c(Cl)nc2c1 | 1710
COc1ccc(C(=O)NNC(=O)c2cc(C)[nH]n2)cc1 | 1480

Compound | TR-FRET ratio
Cc1ccnc(NC(=O)CCC(=O)N(CC(=O)NCCc2ccccc2)Cc2cccs2)c1 | 1720
CC/C(Cc1ccccc1)=N/NC(=O)CCn1nnc2ccccc21 | 1860
Cc1cccc(Nc2nc3c(S(=O)(=O)c4ccccc4)nnn3c3ccccc23)c1C | 1540
CCOc1ccc(NC(=O)c2cc(C)nc3ccccc23)cc1 | 1470
COc1ccc(C2CC(c3cccs3)=NN2C(=O)COC(=O)c2cc3ccccc3cc2O)cc1OC (stereo unspecified) | 1600
COn1c(-c2ccc(Cl)cc2Cl)nc2ncccc21 | 1970
Cc1ccc(C(=O)OC(C)CN2CCOCC2)cc1 (stereo unspecified) | 1500
CCOc1ccc(CCNC(=O)CSc2cc(=O)n(C)c3ccc(Cl)cc23)cc1OCC | 1800
O=S1(=O)CC/C(=N\Nc2ccc(F)cc2)c2ccsc21 | 1680
C(=N/Nc1cc(N2CCOCC2)nc(N2CCOCC2)n1)/c1ccccc1 | 1290
CN(C)/N=C/c1cn(-c2ccccc2)nc1-c1cccnc1 | 1610
CCOC(=O)c1ccc(NC(=O)c2cc(=O)[nH]c3ccccc23)cc1 | 1550
Cc1ccc2c(c1)C1CN(C)CCC1N2C(=S)Nc1ccc(Cl)cc1Cl (stereo unspecified) | 1610
CC(C)CNC(=O)C(=O)Nc1ccc(N(C)C)cc1 | 1510
CC(C)NC(=O)c1ccc(Cl)cc1Cl | 1730
COc1cc(/C=C/C(=O)O)cc(S(=O)(=O)Nc2ccccc2SC)c1OC | 1430
CSCC(=O)N1CCCC(C(=O)c2cc(F)ccc2F)C1 (stereo unspecified) | 1400
CC(=O)Nc1ccccc1OC(C)C(=O)N1CCC(C)CC1 (stereo unspecified) | 1390
COc1ccc(C)cc1NC(=O)Nc1ccccc1SC | 1480
CN(C)c1ccc(N/C=C/C(=O)C(F)(F)F)cc1 | 2070 (active)
NC(=O)C[C@@H]1NC(=O)CNC(=O)c2cc([N+](=O)[O-])cc(I)c2NCCC(C(N)=O)NC1=O (stereo partly specified) | 1320
O=C(O)Cc1ccc(-c2ccccc2)cc1 | 1600
O=C(O)Cc1sc(-c2ccc(C(=O)O)cc2)nc1-c1ccccc1 | 1690
Cc1ccc2nsnc2c1NC(=O)c1ccccc1[N+](=O)[O-] | 1630

Compound | TR-FRET ratio
O=C(Nc1ccncc1)c1cc(-c2ccccn2)nc2ccc(Br)cc12 | 1720
O=c1c2sccc2nc(SCc2cc(=O)n3ccccc3n2)n1-c1ccc(Br)cc1 | 1730
COc1cc(COCC(O)CN2CCN(Cc3ccc4c(c3)OCO4)CC2)cc(OC)c1OC (stereo unspecified) | 1800
CCc1cc(CNC(=O)CC2C(=O)NCCN2CC2CCCCC2)on1 (stereo unspecified) | 1630
CCc1nccn1S(=O)(=O)c1cccc([N+](=O)[O-])c1 | 1700
Cc1ccc2nc(-c3cccc(Br)c3)cc(C(=O)Nn3cnnc3)c2c1 | 1410
Cc1ccc(C(=O)NCC(=O)O)s1 | 1560
O=C(O)Cc1sc(-c2ccccc2)nc1-c1cccs1 | 2530 (active)
O=C(CCC(=O)NNc1nc2ccccc2c2nc(-c3ccccc3)nn12)NCCCN1CCCC1=O | 1570
COc1ccc(OC)c(C(=O)c2ccc(C(=O)N3CCN(Cc4csc(C)n4)CC3)cc2)c1 | 1600
O=C(NCCOc1ccccc1F)Nc1ccc(Br)cc1 | 1530
COc1ccc2c(CC(=O)OCC(=O)Nc3ccccc3[N+](=O)[O-])coc2c1 | 1720
CCOC(=O)c1c(NC(=O)CSc2cn(CC)c3ccccc23)sc2c1CCC2 | 1590
CC(=O)Nc1ccc(Nc2nc3c(S(=O)(=O)c4ccc(C)c(C)c4)nnn3c3ccccc23)cc1 | 1560
Cc1ccc(NC(=O)NNC(=O)c2sccc2-n2cccc2)cc1 | 1310
COc1ccc(CCNC(=O)COC(=O)C2CCCCC2)cc1 | 1330
O=C(Nc1ccccc1C(=O)N1CCOCC1)c1ccc(Cl)cc1 | 1680
Cn1c(=O)cc(SCC(=O)N2CCCC2)c2cc(Cl)ccc21 | 3460 (active)
COc1ccc(CC(NC(C)=O)C(=O)NC2CCN(C(=O)C3CC3)CC2)cc1OC (stereo unspecified) | 1430
CCN(CC(=O)NCCc1ccccc1)S(=O)(=O)c1ccc(C)cc1 | 1520
O=C(C1CCN(C2CCN(Cc3cccc4c3OCO4)CC2)CC1)N1CCOCC1 | 1420
Fc1ccccc1Cc1ccc(Cl)nn1 | 1250
CCc1cccc(CC)c1NC(=O)COc1ccccc1C(=O)c1cc(C#N)c(=O)n(C2CCCCC2)c1 | 1810
CCCOc1ccc(N/C=C/C(=O)C(C)(C)C)cc1 | 1370

Compound | TR-FRET ratio
NC1=NC2(CCCCC2)N(c2ccc(F)cc2F)C(N)=N1 | 1410
CCOC(=O)c1c(NC(=O)CNC2CCCc3ccccc32)sc(C(N)=O)c1C (stereo unspecified) | 2120 (active)
O=C(CC1SC(=Nc2ccccc2F)N(CCN2CCOCC2)C1=O)Nc1ccc(F)cc1F (stereo unspecified) | 1720
CC1Cc2ccccc2N1C(=O)CSc1nnc(C2CC2)n1C (stereo unspecified) | 1630
CN(CCc1cnn(C)c1)Cc1cn(C)nc1-c1ccccc1F | 1360
C=CCn1nc(-c2ccccc2)c2c(C)onc2c1=O | 1650
CN(C)c1ccc(/C=N/Nc2cc(N3CCOCC3)nc(N3CCOCC3)n2)cc1 | 2070 (active)
CCc1nnc(NC(=O)CSc2nnnn2-c2cccc(C(C)=O)c2)s1 | 1550
CCN(CC)CC(=O)Nc1sc2c(c1C(=O)c1ccccc1C)CCC2 | 1510
COc1ccccc1NC(=O)COC(=O)Cc1ccc(S(=O)(=O)N2CCCCC2)s1 | 1680
Cc1cc(C(=O)NNC(=O)c2cccc(S(=O)(=O)N3CCOCC3)c2)c2ccccc2n1 | 1670
O=C(O)CCN(Cc1ccccc1)S(=O)(=O)c1c(Cl)cccc1Cl | 1570
O=C(NCc1ccccn1)c1cc(Br)ccc1Cl | 1620
O=C(NCc1ccncc1)NC12CC3CC(CC(C3)C1)C2 | 1490
O=C(N/N=C/c1ccccn1)C12CC3CC(CC(C3)C1)C2 | 1520
CCCN(CC(=O)Nc1ccc(C(N)=O)cc1)CC(=O)Nc1ccccc1C | 1400
C/C(N)=C(/C#N)C(=O)COC(=O)c1cc(-c2ccccc2)nc2ccc(Br)cc12 | 1450
CC(C)(C)NC(=O)COC(=O)c1cc(Cl)ccc1[N+](=O)[O-] | 1550
CCN(CC)c1ccc(C(=O)N/N=C/c2ccc(N3CCOCC3)cc2)cc1 | 1580
CCN(CC)CCNc1nc(-c2ccc(OC(F)F)cc2)c(C)s1 | 1480
CCc1ccc(-n2c(SCc3cc(=O)n4cc(Br)ccc4n3)nc3[nH]ncc3c2=O)cc1 | 2480 (active)
CCOC(=O)N1CCN(C(=O)Cn2cnc3ccccc3c2=O)CC1 | 1650
Cc1ccc(-c2cc(C(=O)NCc3cn(C)nc3C)c3cc(Br)ccc3n2)cc1 | 3150 (active)
CCOC(=O)c1c(NC(=O)C(C)Sc2c[nH]c3ccccc23)sc2c1CCC2 (stereo unspecified) | 3480 (active)
